Reference: PubChem BioAssay AID1159580 (chemical genetic matrix, 2015)
Several values for one entry are separate records, joined by “and”; a condition that tells them apart may be missing. Equal values may be shown once. The campaign covered roughly 5,500 compounds. About 2,000 (36%) were called active. About 18% were inconclusive and are not listed. No stated cut-off is given here; in the data, active means normalized growth mostly below about 0.91 (no sharp cut-off); inconclusive means no clear call, values can overlap the other calls; inactive means mostly above about 0.92. Some of the results follow.

Experiment: chemical genetic growth profiling, strain panel (AID 1159580);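 further: tested at 20 µM; growth read once vehicle control cultures reached saturation at 30 °C; 1 = growth at the plate median or of vehicle wells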
Conditions: S. cerevisiae deletion strains, growth OD

Measured: normalized growth

CS(=O)(=O)CCCCN=C=S
inactive: locus YBR171W, strain sec66, stronger effect = lower value 0.954 | locus YBR229C, strain ROT2, stronger effect = lower value 0.96 | locus YDL005C, strain med2, stronger effect = lower value 1.01 | locus YDL185W, strain tfp1, stronger effect = lower value 0.948 | locus YDR137W, strain rgp1, stronger effect = lower value 0.918 | locus YDR150W, strain NUM1, stronger effect = lower value 0.963 | locus YDR159W, strain sac3, stronger effect = lower value 0.898 | locus YEL061C, strain CIN8, stronger effect = lower value 0.978 | locus YER111C, strain swi4, stronger effect = lower value 0.988 | locus YER155C, strain BEM2, stronger effect = lower value 1.01 | locus YER167W, strain BCK2, stronger effect = lower value 0.973 | locus YGL167C, strain pmr1, stronger effect = lower value 0.964 | locus YIL073C, strain SPO22, stronger effect = lower value 0.772 | locus YJL115W, strain asf1, stronger effect = lower value 0.941 | locus YJL134W, strain LCB3, stronger effect = lower value 0.981 | locus YJL168C, strain set2, stronger effect = lower value 0.954 | locus YKL068W, stronger effect = lower value 1.01 | locus YKL085W, strain MDH1 (second series), stronger effect = lower value 1 | locus YKL085W, strain MDH1, stronger effect = lower value 1 | locus YLR039C, strain RIC1, stronger effect = lower value 0.758 | locus YLR102C, strain apc9, stronger effect = lower value 0.983 | locus YLR262C, strain YPT6, stronger effect = lower value 0.797 | locus YLR342W, strain FKS1 (second series), stronger effect = lower value 0.813 | locus YLR357W, strain rsc2, stronger effect = lower value 0.98 | locus YMR078C, strain ctf18, stronger effect = lower value 0.965 | locus YMR125W, strain sto1, stronger effect = lower value 0.947 | locus YMR307W, strain GAS1, stronger effect = lower value 0.734 | locus YOL012C, strain htz1 0.428 | locus YOR061W, strain CKA2, stronger effect = lower value 0.936 | locus YOR080W, strain dia2, stronger effect = lower value 0.966 | locus YPR119W, strain clb2, stronger effect = lower value 1 | locus YPR141C, strain kar3, stronger effect = lower value 0.981
active: locus YAL021C, strain ccr4, stronger effect = lower value 0.889 | locus YAL030W, strain snc1, stronger effect = lower value 0.734 | locus YBL061C, strain skt5, stronger effect = lower value 0.746 | locus YBR009C, strain hhf1, stronger effect = lower value 0.495 | locus YBR021W, strain FUR4, stronger effect = lower value 0.847 | locus YBR023C, strain chs3, stronger effect = lower value 0.769 | locus YBR231C, strain swc5, stronger effect = lower value 0.504 | locus YBR279W, strain paf1, stronger effect = lower value 0.708 | locus YCL011C, strain gbp2, stronger effect = lower value 0.551 | locus YCL016C, strain dcc1, stronger effect = lower value 0.751 | locus YCL029C, strain bik1, stronger effect = lower value 0.822 | locus YCL061C, strain MRC1, stronger effect = lower value 0.834 | locus YCL069W, strain vba3, stronger effect = lower value 0.663 | locus YCR088W, strain abp1, stronger effect = lower value 0.84 | locus YDL035C, strain GPR1, stronger effect = lower value 0.791 | locus YDL040C, strain nat1, stronger effect = lower value 0.896 | locus YDL074C, strain BRE1, stronger effect = lower value 0.683 | locus YDL101C, strain DUN1, stronger effect = lower value 0.853 | locus YDL134C, strain PPH21, stronger effect = lower value 0.762 | locus YDL192W, strain arf1, stronger effect = lower value 0.688 | locus YDR001C, strain nth1, stronger effect = lower value 0.896 | locus YDR069C, strain doa4, stronger effect = lower value 0.829 | locus YDR101C, strain arx1, stronger effect = lower value 0.742 | locus YDR162C, strain NBP2, stronger effect = lower value 0.69 | locus YDR195W, strain ref2 1.2 [resistant] | locus YDR297W, strain sur2, stronger effect = lower value 0.737 | locus YDR318W, strain mcm21, stronger effect = lower value 0.816 | locus YDR334W, strain swr1, stronger effect = lower value 0.375 | locus YDR335W, strain msn5, stronger effect = lower value 0.802 | locus YDR388W, stronger effect = lower value 0.869 | locus YDR392W, strain spt3, stronger effect = lower value 0.474 | locus YDR502C, strain sam2, stronger effect = lower value 0.696 | locus YEL003W, strain gim4, stronger effect = lower value 0.217 | locus YEL037C, strain rad23, stronger effect = lower value 0.749 | locus YEL061C, strain CIN8 (second series), stronger effect = lower value 0.853 | locus YER015W, strain faa2, stronger effect = lower value 0.478 | locus YER016W, strain bim1, stronger effect = lower value 0.758 | locus YER110C, stronger effect = lower value 0.807 | locus YER155C, strain BEM2 (second series), stronger effect = lower value 0.439 | locus YFR010W, strain ubp6, stronger effect = lower value 0.62 | locus YGL078C, strain dbp3, stronger effect = lower value 0.92 | locus YGL086W, strain mad1, stronger effect = lower value 0.723 | locus YGL173C, strain kem1, stronger effect = lower value 0.692 | locus YGL227W, strain vid30, stronger effect = lower value 0.86 | locus YGL240W, strain doc1, stronger effect = lower value 0.545 | locus YGL248W, strain PDE1, stronger effect = lower value 0.724 | locus YGL253W, strain hxk2, stronger effect = lower value 0.428 | locus YGR078C, strain PAC10, stronger effect = lower value 0.799 | locus YGR135W, strain pre9, stronger effect = lower value 0.815 | locus YGR252W, strain gcn5, stronger effect = lower value 0.634 | locus YHR013C, strain ard1, stronger effect = lower value 0.816 | locus YHR027C, strain rpn1, stronger effect = lower value 0.618 | locus YHR079C, strain IRE1 (second series), stronger effect = lower value 0.885 | locus YHR079C, strain IRE1, stronger effect = lower value 0.67 | locus YHR094C, strain hxt1, stronger effect = lower value 0.913 | locus YHR129C, strain ARP1, stronger effect = lower value 0.865 | locus YHR142W, strain chs7, stronger effect = lower value 0.536 | locus YHR200W, strain rpn10, stronger effect = lower value 0.905 | locus YIL066C, strain RNR3, stronger effect = lower value 0.807 | locus YIL125W, strain kgd1, stronger effect = lower value 0.901 | locus YIR030C, strain dcg1, stronger effect = lower value 0.77 | locus YJL092W, strain hpr5, stronger effect = lower value 0.782 | locus YJL095W, strain BCK1 (second series), stronger effect = lower value 0.791 | locus YJL095W, strain BCK1, stronger effect = lower value 0.606 and 0.709 | locus YJL129C, strain trk1, stronger effect = lower value 0.762 | locus YJL154C, strain vps35, stronger effect = lower value 0.839 | locus YJL164C, strain tpk1, stronger effect = lower value 0.607 | locus YJL166W, strain qcr8, stronger effect = lower value 0.493 | locus YJL187C, strain SWE1 (second series), stronger effect = lower value 0.798 | locus YJR043C, strain POL32, stronger effect = lower value 0.567 | locus YJR066W, strain TOR1, stronger effect = lower value 0.716 | locus YKL009W, strain mrt4, stronger effect = lower value 0.82 | locus YKL160W, strain elf1, stronger effect = lower value 0.7 | locus YKR001C, strain vps1, stronger effect = lower value 0.582 | locus YKR026C, strain gcn3, stronger effect = lower value 0.866 | locus YKR091W, strain srl3, stronger effect = lower value 0.877 | locus YLL001W, strain dnm1, stronger effect = lower value 0.596 | locus YLL026W, stronger effect = lower value 0.65 | locus YLL041C, strain sdh2, stronger effect = lower value 0.801 | locus YLR027C, strain aat2, stronger effect = lower value 0.569 | locus YLR058C, strain SHM2, stronger effect = lower value 0.801 | locus YLR113W, strain HOG1, stronger effect = lower value 0.819 | locus YLR221C, strain rsa3, stronger effect = lower value 0.483 | locus YLR258W, strain gsy2, stronger effect = lower value 0.735 | locus YLR262C, strain YPT6 (second series), stronger effect = lower value 0.826 | locus YLR268W, strain sec22, stronger effect = lower value 0.669 | locus YLR320W, strain mms22, stronger effect = lower value 0.502 | locus YLR330W, strain CHS5, stronger effect = lower value 0.822 | locus YLR342W, strain FKS1, stronger effect = lower value 0.889 | locus YLR370C, strain arc18, stronger effect = lower value 0.766 | locus YLR371W, strain rom2, stronger effect = lower value 0.595 | locus YLR384C, strain iki3, stronger effect = lower value 0.658 | locus YLR418C, strain cdc73, stronger effect = lower value 0.645 | locus YML016C, strain PPZ1, stronger effect = lower value 0.842 | locus YML032C, strain rad52, stronger effect = lower value 0.801 | locus YML120C, strain ndi1, stronger effect = lower value 0.666 | locus YML124C, strain tub3, stronger effect = lower value 0.901 | locus YMR058W, strain fet3, stronger effect = lower value 0.559 | locus YMR129W, stronger effect = lower value 0.798 | locus YMR205C, strain PFK2, stronger effect = lower value 0.732 | locus YMR223W, strain ubp8, stronger effect = lower value 0.735 | locus YMR231W, strain pep5, stronger effect = lower value 0.522 | locus YNL067W, strain RPL9B, stronger effect = lower value 0.779 | locus YNL071W, strain lat1, stronger effect = lower value 0.538 | locus YNL183C, strain NPR1, stronger effect = lower value 0.623 | locus YNL209W, strain ssb2, stronger effect = lower value 0.628 | locus YNL233W, strain BNI4, stronger effect = lower value 0.767 | locus YNL248C, strain rpa49, stronger effect = lower value 0.493 | locus YNL250W, strain rad50, stronger effect = lower value 0.884 | locus YNL271C, strain bni1, stronger effect = lower value 0.887 | locus YNL298W, strain CLA4, stronger effect = lower value 0.906 | locus YNL307C, strain MCK1, stronger effect = lower value 0.575 | locus YNL322C, strain KRE1 (second series), stronger effect = lower value 0.711 | locus YNR049C, strain mso1, stronger effect = lower value 0.908 | locus YNR052C, strain pop2, stronger effect = lower value 0.821 | locus YOL147C, strain pex11, stronger effect = lower value 0.827 | locus YOR001W, strain rrp6, stronger effect = lower value 0.643 | locus YOR069W, strain VPS5, stronger effect = lower value 0.891 | locus YOR070C, strain gyp1, stronger effect = lower value 0.645 | locus YOR083W, strain WHI5, stronger effect = lower value 0.554 | locus YOR106W, strain vam3, stronger effect = lower value 0.359 | locus YOR136W, strain idh2, stronger effect = lower value 0.865 | locus YOR144C, strain elg1, stronger effect = lower value 0.932 | locus YOR184W, strain ser1, stronger effect = lower value 0.679 | locus YOR231W, strain MKK1, stronger effect = lower value 0.684 | locus YOR265W, strain rbl2, stronger effect = lower value 0.756 | locus YOR270C, strain vph1, stronger effect = lower value 0.352 | locus YOR290C, strain snf2, stronger effect = lower value 0.685 | locus YOR316C, strain cot1, stronger effect = lower value 0.921 | locus YPL051W, strain arl3, stronger effect = lower value 0.583 | locus YPL078C, strain atp4, stronger effect = lower value 0.562 | locus YPL106C, strain sse1, stronger effect = lower value 0.808 | locus YPL240C, strain hsp82, stronger effect = lower value 0.752 | locus YPL256C, strain CLN2, stronger effect = lower value 0.822 | locus YPR163C, strain tif3, stronger effect = lower value 0.854 | locus YPR167C, strain met16, stronger effect = lower value 0.904 | strain wtn01, stronger effect = lower value 0.652
0.969 (inactive) and 0.726 (active): locus YHR030C, strain SLT2, stronger effect = lower value
